Structures are written as SMILES. The panel holds about 83,000 compounds, 20% with a hit somewhere; the sample as a whole holds those more often.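 Interpretation: 100, growth as untreated; towards 0, rising growth inhibition; 0, no net growth; 0 to -100, cell death. Compounds scoring below 10 were considered active.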 Values without a mark were called inactive. The source made the active and inactive calls.

The results in this text go back to PubChem BioAssay (NCI).

The assay concerns OVCAR-3 ovarian. As to the kind of experiment: NCI-60 one-dose screen, 48 h (100 = growth as untreated, 0 = no growth, -100 = all killed). The settings on record: 10 µM unless noted. On the procedure: Growth inhibition of the OVCAR-3 human tumor cell line is measured as a screen for anti-cancer activity. Cells are grown in 96 well plates and exposed to the test compound for 48 hours. Compounds are tested at a single concentration, which is 10^-5 M for most compounds. The reported endpoint is percent growth (GI% or GIPRCNT), where numbers from 0 - 100% represent growth inhibition, and numbers from -100% - 0 represent cell death. For example, a value of 40 represents 60% growth inhibition. A value of 0 means no net growth occurred over the course of the experiment. A value of -40 indicates 40% of cells at the beginning of the experiment died by the end of the experiment. A value of -100 means all cells are dead at the end of the experiment.
NCI-60 Human Tumor Cell Lines Screen was performed using the standard one-dose NCI protocol, which is described in more detail at https://dtp.cancer.gov/discovery_development/nci-60/default.htm.
Compounds with GIPRCNT values below 10 were considered active. Activity score was based on GIPRCNT using the following formula: […]
Score is 0 for GIPRCNT values of 100 or above, 50 for GIPRCNT values of 0, and 100 for GIPRCNT values of -100.
For `COc1ccc(-n2c(/C=C3\C(=O)Nc4ccccc43)ccc2CO)cc1`, the growth is 114%. In the case of `CCN(CC)CCn1c2ccc(O)cc2c2sc3cc(OC)ccc3c(=O)c21` it was 41.8%; in that of `O=C(CSc1nnc(-c2ccc3nc(-c4ccccc4)[nH]c3c2)o1)Nc1ccc(C(=O)/C=C/c2ccccc2)cc1`, 116%. `Cc1ccc(NC(=O)CNc2cc(C(N)=O)cc(F)c2C)c(Cl)c1`: the growth was 111%. As for `NC(N)=Nc1ccc(Oc2cccc(Oc3ccc(Cl)c(C(F)(F)F)c3)c2)cn1`, the growth was -95% (active). As for `COc1ccc(NC(=O)CSc2nnc(-c3ccc4nc(-c5ccccc5)[nH]c4c3)o2)cc1`, the growth is 110%. In the case of `COc1cc(-c2nn(C(C)(C)C)cc2-c2ccnc(NCCCNS(=O)(=O)c3ccc(Cl)cc3)n2)ccc1Cl` it was 73.5%; in that of `CCCC(=O)NC(c1cccnc1)c1cc(C(C)(C)C)c2cccnc2c1O` (stereo not given), 12.4%; in that of `O=C(Nc1ccc2c(ccn2Cc2ccccn2)c1)c1ccnnc1`, 106%. For the compound `NC(N)=Nc1ccc(Oc2cccc(Nc3ccc(Cl)c(C(F)(F)F)c3)c2)cn1`, the growth is -93.8% (active). Next, `O=S(=O)(NCCNc1nccc(-n2cnc3ccccc32)n1)c1ccc(Cl)cc1`: 106%; `Cc1cc2nc(C(Cl)Cl)nc(-c3cccs3)n2n1`: -30.9% (active).

On to `COc1cc2oc(-c3cccc(NC(=O)c4cc(N)ccc4Cl)c3)cc(=O)c2c(OC)c1OC`, for which the growth was 104%. On to `COc1ccc2c(c1)c(-c1cc(N)n3nc(-c4cn(C)c5ccc(OC)cc45)cc3n1)cn2C`, for which the growth was 117%. Next, `COc1c(N2CC3CCCNC3C2)c(F)cc2c(=O)c(C(=O)N/N=C/c3ccc(N(C)C)cc3)cn(C3CC3)c12` (stereo not given): 51.2%; `N#Cc1c(-c2cccs2)cc(-c2cnccn2)nc1SCC(=O)Nc1ccc(Br)cc1`: 96.3%; `O=C1C(c2ccccc2)=C(N2CCc3ccccc32)OC1(Cl)Cl`: 3.88% (active). Next, `CCCn1cnc2c(c1=N)C(c1ccc(Cl)cc1)c1sc3c(CC)cccc3c1O2` (stereo not given): 6.2% (active); `Cc1ccc2c(c1)C13C(=C2Br)CCCN1C(=O)c1ccccc13` (stereo not given): 94.8%. On to `COc1ccccc1NC1=C(Cl)C(=O)c2nc(C)ccc2C1=O`, for which the growth was -85.9% (active).

Turning to `CCCCc1nc(/C=N/Nc2nc(Nc3ccccc3)nc(Nc3ccc(S(N)(=O)=O)cc3)n2)c(Cl)[nH]1`, the growth is 46.2%. For `CCCn1cnc2c(c1=N)C(c1ccc(F)cc1)c1sc3c(CC)cccc3c1O2` (stereo not given), the growth is -10.2% (active). In the case of `O=C(O)c1cn(C2CC2)c2cc(N3CCN(C(=O)CN4C(=O)CSC4=O)CC3)c(F)cc2c1=O` it was 108%; in that of `CNC(=O)c1c(NC(=O)c2cccc(C(F)(F)F)c2F)sc2c1CCC(=O)C2`, 12.5%.

In the case of `CC/C(=C/c1c(O)cccc1OC)c1ccc2c(OC)cccc2[o+]1`, the growth is 109%.

Take `Cn1cc(-c2cc(N)n3nc(-c4cn(C)c5ccccc45)cc3n2)c2ccccc21`: the growth is 101%. In the case of `Cc1ccc(-n2cc(/C=N/NC(=O)c3nc(N)n[nH]3)c(-c3ccc(S(C)(=O)=O)cc3)n2)cc1` it was 95.7%; in that of `N#Cc1cccc(CN2CCC3=C(C2)C(=O)N(Cc2ccc(Cl)cc2)C2=NCCCN23)c1`, 23.3%.

As for `COc1ccc([C@H]2c3[nH]c4ccccc4c3C[C@H]3C(=O)N(C4CCN(Cc5c(Cl)cccc5Cl)CC4)CC(=O)N23)c(OC)c1`, the growth was 103%. Next, `C#C[C@]1(O)CC[C@H]2[C@@H]3CC=C4c5sc(-c6ccc(C)cc6)nc5CC[C@]4(C)[C@H]3CC[C@@]21C`: 62%; `COc1ccc(C2c3sc4c(C)cccc4c3Oc3nc(CC(=O)Nc4ccccc4)[nH]c(=O)c32)cc1` (stereo not given): 93.9%; `CCC(CC)N1C(=O)/C(=c2\sc3n(c2=O)NC2C(N=3)N(CC)C(=O)N2CC)c2ccccc21` (stereo not given): 31.5%. Next, `COc1cc(-c2ccc3ncnc(NCc4ccccc4)c3c2)cnc1OC`: 43.4%; `O=C(Nc1ccc2c(ccn2Cc2ccccn2)c1)c1cnccn1`: 110%; `O=S(=O)(NCCNc1nccc(-n2cnc3ccccc32)n1)c1ccc(C(F)(F)F)cc1`: 72.9%. Turning to `Cn1cc(-c2nnc(N)nc2-c2c[nH]c3ccc(F)cc23)c2cc(F)ccc21`, the growth is 78.6%.

Regarding `NC(N)=Nc1ccc(Oc2cccc(NC(N)=Nc3ccc(Cl)c(C(F)(F)F)c3)c2)cc1`, the growth is 30.8%. For `N#Cc1cccc(NC(=O)c2cc(-c3ccc(F)cc3F)ccc2O)c1`, the growth was 9.74% (active). In the case of `COc1cc(-c2nn(C(C)(C)C)cc2-c2ccnc(NCCCNS(=O)(=O)c3ccccc3)n2)ccc1Cl` it was 93.1%. In the case of `COc1ccc(/C=N/NC(=O)c2cn(C3CC3)c3c(OC)c(N4CC5CCCNC5C4)c(F)cc3c2=O)cc1` (stereo not given) it was 83.1%.
